# SARS 3CLpro inh: SARS-CoV 3CLpro protease inhibitors, primary screen, biochemical, quenched FRET; Replicase polyprotein 1ab (Severe acute respiratory syndrome coronavirus), P0C6X7; recombinant SARS-CoV 3CLpro, quenched FRET peptide cleavage; inhibition, % at 6 µM; 0.14% of 290,000 active; AID 1706, 2009; in the data active means inhibition above about 12%
# GDH-TPI counter: GDH-TPI coupling enzyme inhibitors, primary screen, artefact control for M. tuberculosis FBA inhibitor project, biochemical, absorbance, full deck; GDH-TPI coupled enzyme counterscreen, NADH absorbance; AID 588335, 2011; inhibition, % at 4.8 µM; 1.2% of 360,000 active; in the data active means inhibition above about 30%;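 further: 0% = DMSO wells and 100% = wells lacking the enzyme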
# BioA inh: M. tuberculosis BioA enzyme inhibitors, primary screen, biochemical, plate reader, single point, HTS; 0.096% of 360,000 active; purified M. tuberculosis BioA enzyme; inhibition, % at 9.99 µM; in the data active means inhibition above about 40%
# Mtb FBA inh: Mtb FBA enzyme inhibitors, primary screen, biochemical, fluorescence, strain H37Rv. Fructose-bisphosphate aldolase (Mycobacterium tuberculosis (strain ATCC 25618 / H37Rv)), …. purified M. tuberculosis FBA, fluorescence read-out. inhibition, % at 1 µM. 2.3% of 360,000 active. AID 588726, 2011; in the data active means inhibition above about 27%;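 further: 0% = vehicle and 100% = reference inhibitor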
# Target sequence (P9WQA3 whole entry, looked up): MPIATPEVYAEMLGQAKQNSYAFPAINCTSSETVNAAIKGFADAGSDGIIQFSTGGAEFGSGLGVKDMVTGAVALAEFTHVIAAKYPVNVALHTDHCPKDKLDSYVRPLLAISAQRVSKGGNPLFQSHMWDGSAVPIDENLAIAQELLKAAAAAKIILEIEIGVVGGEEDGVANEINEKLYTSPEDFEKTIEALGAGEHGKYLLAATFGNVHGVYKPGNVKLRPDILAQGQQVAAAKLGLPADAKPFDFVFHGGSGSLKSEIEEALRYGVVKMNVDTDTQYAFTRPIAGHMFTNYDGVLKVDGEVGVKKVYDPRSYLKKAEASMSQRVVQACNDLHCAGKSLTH
# FadD28 FP inh: inhibitors of FadD28 bisubstrate probe binding, primary screen, biochemical, fluorescence polarization, single point | inhibition, % at 12.5 µM | AID 588549, 2011 | Mycobacterium tuberculosis FadD28 fatty-acid-AMP ligase | 0.22% of 360,000 active; in the data active means inhibition above about 8.5%, passing the limit was not always enough
# Numbers without * were called inactive; . = no result given; + = active, no number. A selection: hits, their analogues and other compounds. The true share with any hit is near 3.1%.
SMILES,SARS 3CLpro inh,GDH-TPI counter,BioA inh,Mtb FBA inh,FadD28 FP inh
O=C(C1=C(O)C(=O)N(CCN2CCOCC2)C1c1cccc(Br)c1)c1cc2ccccc2o1 (configuration not stated),3,10,-1,134*,1
Cc1c(C)c2ccc(O)c(CN3CCCC3)c2oc1=O,1,12,-1,+,-2
COc1cc(/C=N/Nc2nncn2N)ccc1OCc1c(C)no[n+]1[O-],2,12,0,-5,-2
COCC(=O)N1C[C@H](C)[C@H](OC)CN(C)C(=O)c2cc(NC(=O)c3ccccc3)ccc2OC[C@@H]1C,.,.,-7,.,.
COc1ccccc1S(=O)(=O)N1CC[C@@H]2[C@H]1c1cc(-c3ccccc3F)ccc1N[C@@H]2CO,.,.,-1,.,.
C[C@@H]1CN([C@@H](C)CO)C(=O)c2cc(-c3ccc(F)cc3)cnc2O[C@@H]1CN(C)Cc1ccc(F)cc1,.,.,-7,.,.
C[C@@H]1CCCCO[C@H](CN(C)C(=O)Nc2ccccc2)[C@H](C)CN([C@@H](C)CO)C(=O)c2cc(NS(=O)(=O)c3cccs3)ccc2O1,.,.,1,.,.
Cc1ccc(-c2nn(CCC#N)cc2C=C(C#N)C#N)cc1,2,33*,0,-1,-1
CCCCc1cc(=O)oc2c(CN(C)C)c(O)c(Cl)cc12,3,12,-2,.,1
CN(C)c1ccc(C2N3CC4(C)CN2CC(C)(C3)C4O)cc1 (configuration not stated),-6,42*,0,4,-3
CCCNC(=O)C[C@H]1C[C@@H]2c3cc(NS(=O)(=O)c4ccccc4)ccc3O[C@@H]2[C@@H](CO)O1,.,.,0,.,.
Cc1ccc(C(=O)Nc2ccccc2C(=O)NCc2cccnc2)cc1,1,-4,3,1,-1
CC1(C)CC(=O)C=C(/C=C/c2ccccc2)C1,.,49*,-1,4,-1
Cc1cc(=O)oc2cc(O)cc(O)c12,.,6,0,196*,-2
C[C@@H]1CN([C@H](C)CO)C(=O)Cc2cc(NC(=O)Cn3cnnn3)ccc2O[C@H]1CN(C)C(=O)NC1CCCCC1,.,.,-1,.,.
C[C@@H]1CCCCO[C@@H](CN(C)Cc2ccc(C(F)(F)F)cc2)[C@H](C)CN([C@@H](C)CO)C(=O)c2cc(NS(=O)(=O)c3ccc(Cl)cc3)ccc2O1,.,.,0,.,.
CCOc1cc2c(cc1/C=C(/C#N)c1ccc(C(=O)O)cc1)OCO2,3,2,.,-4,-3
CN1/C(=C\C(=O)COC(=O)CN2C(=O)C3CC=CCC3C2=O)C(C)(C)c2ccccc21 (configuration not stated),-6,37*,1,8,-2
CCOC(=O)c1cc2c(=O)[nH]ccc2nc1C(F)(F)F,6,4,.,24,-3
CC(=O)Nc1ccc2nc(-c3cccs3)[nH]c2c1,-3,44*,9,+,2
COc1ccc(NC(=O)N(C)C[C@@H]2Oc3ccc(NS(=O)(=O)c4cn(C)cn4)cc3C(=O)N([C@@H](C)CO)C[C@@H]2C)cc1,.,.,2,.,.
O=C(NC1CC1)c1ccc(-c2cnc3cccnn23)cc1,.,20,-2,+,-1
O=C(Nc1ccc(C(F)(F)F)cc1)N[C@H]1C=C[C@H](CC(=O)N2CCCCC2)O[C@H]1CO,.,.,-2,.,.
COc1cccc(NC(=O)N2C[C@@H](O)COC[C@@H]3O[C@H](CC(=O)NCc4ccccc4F)CC[C@H]32)c1,.,.,0,.,.
Cc1cc(C)c2nc(N3CCOCC3)c(C#N)cc2c1,4,7,-2,16,0
SMILES,SARS 3CLpro inh,GDH-TPI counter,BioA inh,Mtb FBA inh,FadD28 FP inh
CC(=O)N(C)C[C@@H]1Oc2cc(-c3cccc(F)c3)ccc2S(=O)(=O)N([C@H](C)CO)C[C@@H]1C,.,.,0,.,.
COc1ccc(C(=O)N2C[C@H]3[C@@H](c4ccccc42)[C@H](CO)N3Cc2ccccc2Cl)cc1,.,.,-4,.,.
COc1ccc(NC(=O)N(C)C[C@@H]2Oc3ncc(C#CCN(C)C)cc3C(=O)N([C@H](C)CO)C[C@H]2C)cc1,.,.,0,.,.
COc1ccc(/C=N/N=C2/NC(=O)CC(C(=O)O)S2)cc1 (configuration not stated),-2,55*,0,-3,-2
O=C(NN=Cc1ccc2c(c1)OCO2)c1ccccc1,.,38*,1,-1,-2
CCCc1c(C(=O)N/N=C/c2ccc(C)o2)nnn1-c1nonc1N,.,42*,-2,3,-2
COc1ccc(/C=C(\NC(=O)c2cccs2)C(=O)NN)cc1OC,0,38*,-2,0,1
CC(C)NC(=O)N(C)C[C@H]1OCCCC[C@H](C)Oc2ccc(NC(=O)C3CCCCC3)cc2C(=O)N([C@H](C)CO)C[C@@H]1C,.,.,1,.,.
COc1cc(/C=N/N=C(\N)c2nonc2N)cc(OC)c1O,1,36*,.,-2,-2
Cc1cccc(C2C3=C(Nc4[nH]n(-c5ccccc5)c(=O)c42)c2ccccc2C3=O)c1 (configuration not stated),4,2,.,-16,22*
COc1ccc(/C=N/NC(=O)CNC(=O)COc2ccccc2)cc1,4,8,.,-2,-1
Cc1cccc(/C=N/NC(=O)c2cc3c(s2)-c2ccccc2CC3)c1,-1,34*,-1,20,-5
Fc1ccc(COc2ccc(C(=S)N3CCCC3)cc2)cc1,4,-2,-1,0,-5
Nc1ccc(C(=O)C(=O)c2ccc(N)cc2)cc1,-2,38*,0,1,0
O=C(N/N=C1\CCS(=O)(=O)c2ccc(F)cc21)c1ccc(O)cc1,1,46*,.,1,-2
COCCn1c(=NC(=O)c2sc3ccccc3c2Cl)sc2cc(S(N)(=O)=O)ccc21,3,29,1,4,-1
O=c1c2c3nc4ccccc4nc3n(CCN3CCOCC3)c2ncn1CCN1CCOCC1,.,34*,-1,22,-1
Cn1c(=O)n(C)c2cc(/C=N/NC(=O)c3ccc(Cl)cc3)ccc21,-1,51*,-2,4,-2
Cc1ccccc1NC(=O)NNC(=O)c1ccc2ccccc2c1,-4,-3,-2,0,-4
C/C(=N\Nc1nc(-c2cc(C)ccc2C)cs1)c1cc2ccccc2oc1=O,2,7,0,1,-2
COc1ccc(OC)c(/C=N/Nc2cc(C)nc(N3CCOCC3)n2)c1,-7,21,2,5,-3
Cc1cccc(C2=NN(c3ccccc3)[C@@H](C(=O)N3CCOC3=O)[C@@H]2c2ccc(F)cc2)c1,.,0,-3,21,1
Cc1[nH]n(-c2ccccc2)c(=O)c1C=Nc1cccc(F)c1,5,32*,6,-1,-1
COc1ccc(S(=O)(=O)Nc2ccc3c(c2)C(=O)N([C@@H](C)CO)C[C@H](C)[C@@H](CN(C)C(=O)Nc2ccc4c(c2)OCO4)OCCCC[C@H](C)O3)cc1,.,.,-1,.,.
CN(C)c1ccc(/C=N\NC(=S)SCN2C(=O)C3CCC(C)(C2=O)C3(C)C)cc1 (configuration not stated),-7,25,-2,0,-2

# Compound activity deposited in PubChem BioAssay by several laboratories.
